Data: PubChem BioAssay (NCATS)
Results filed as inconclusive are left out. Where a call stands in place of a potency, no number is given. Activity calls are given as the source filed them. Calls come from the whole dose curve; as a rule, active = well fitted cell-killing curve with a large enough effect; inconclusive = small, poorly fitted or top-dose-only effect, or effect the other way; inactive = no such curve, though single readings can be large or run the other way.

Test: Quantitative High-Throughput drug screen in 47 multiple myeloma cell lines against the NCATS MIPE library collection: KMS28BM_JCRB cell viability assay (AID 1919874); note: nearly all actives have a fitted effect of over 35% in size
Details: CellTiter-Glo ATP, 48 h; series mostly up to 45.8 µM
Source text: PI: Beverly A. Mock Ph.D.
Laboratory of Cancer Biology and Genetics,
Center for Cancer Research, National Cancer Institute,
National Institute of Health, Bethesda, Maryland
Drug resistance and disease progression are common in multiple myeloma (MM) patients, underscoring the need for new therapeutic combinations. […] We hypothesized that effective combinations would reduce MYC expression and enhance p16 activity. […] These preclinical data identify potentially useful drug combinations for evaluation in drug-resistant MM and reveal potential mechanisms of combined drug sensitivity.
Described herein is the primary MIPE qHTS used to cherrypick compounds. Validated compounds were then further tested for potential synergistic activiy.
[1] Peat TJ, Gaikwad SM, Dubois W, Gyabaah-Kessie N, Zhang S, Gorjifard S, Phyo Z, Andres M, Hughitt VK, Simpson RM, Miller MA, Girvin AT, Taylor A, Williams D, D'Antonio N, Zhang Y, Rajagopalan A, Flietner E, Wilson K, Zhang X, Shinn P, Klumpp-Thomas C, McKnight C, Itkin Z, Chen L, Kazandijian D, Zhang J, Michalowski AM, Simmons JK, Keats J, Thomas CJ, Mock BA. Drug combinations identified by high-throughput screening promote cell cycle transition and upregulate Smad pathways in myeloma. Cancer Lett. 2023 Aug 1;568:216284. doi: 10.1016/j.canlet.2023.216284. Epub 2023 Jun 24. PMID: 37356470; PMCID: PMC10408729.
SEQUENCE No. (e.g., 1, 2, 3, etc.); […] (e.g., Cells, Incubation, Reagent, etc.); VALUE and DESCRIPTION.
1; Cells; 5 uL; white, solid bottom 1536-well Greiner assay plate.
2; Compounds; 23 nL; Kalypsis pin tool (Wako USA) equipped with a 1536-well pin head to transfer to the assay plates.
3; Incubation; 48 hours; 37C incubation.
4; Reagent;5uL; CellTiter Glo (Promega).
5; Detector; 425V; Luminescence; Viewlux PerkinElmer.
NOTES (numbers refer to Sequence numbers above)
1. The cell-based screening methods employed in this study were like those previously published. Briefly, the corresponding myeloma cell lines were screened in 1,536-well plates with 500 cells, 5-uL per well for inhibition of cell viability (assessed by measuring ATP levels with CellTiterGlo).
2. NCATS MIPE 4.0 library of approved and investigational drugs were added using the Kalypsis pin tool. Wells treated with DMSO only for 100% viability and media only for 0% viability were used as controls.
3. The assay plates were covered and incubated for 48 hours in a 37C, 5% CO2 incubator with controlled humidity.
4. After 48 hours, CellTilter-GloTM luminescent substrate mix (Promega) reagent was added to the assay plate and plates we incubated for 5 min at room temperature.
5. Signal was measured as median relative luminescence units on a ViewLux (PerkinElmer) multiplate reader.
[1] Heske CM, Davis MI, Baumgart JT, Wilson K, Gormally MV, Chen L, Zhang X, Ceribelli M, Duveau DY, Guha R, Ferrer M, Arnaldez FI, Ji J, Tran HL, Zhang Y, Mendoza A, Helman LJ, Thomas CJ. Matrix Screen Identifies Synergistic Combination of PARP Inhibitors and Nicotinamide Phosphoribosyltransferase (NAMPT) Inhibitors in Ewing Sarcoma. Clin Cancer Res. 2017 Dec 1;23(23):7301-7311. doi: 10.1158/1078-0432.CCR-17-1121. Epub 2017 Sep 12. PMID: 28899971; PMCID: PMC6636827.
Potency is the fitted concentration of half-maximal effect.

| Structure (SMILES) | Potency |
| --- | --- |
| c1ccc(-c2nn3c(c2-c2ccnc4cc(OCCN5CCOCC5)ccc24)CCC3)nc1 | inactive |
| CCc1cncnc1N1CCN(Cc2nc3ccc(C(F)(F)F)cc3[nH]2)CC1 | 23.5 µM (active) |
| CS(=O)(=O)Oc1ccc2c(NC(N)=O)c(C(=O)c3ccc(Cl)cc3Cl)oc2c1 | 2.35 µM (active) |
| Cc1c(CN2CCN(C(=O)C(C)C)CC2)sc2c(N3CCOCC3)nc(-c3cnc(N)nc3)nc12 | 0.0372 µM (active) |
| Nc1nc2[nH]cc(CCc3ccc(C(=O)N[C@@H](CCC(=O)O)C(=O)O)cc3)c2c(=O)[nH]1 | inactive |
| Cc1ccccc1C(C(=O)NC1CCCC1)N(C(=O)Cn1cnc2ccccc21)c1cccc(F)c1 (stereo not given) | inactive |
| Nc1ccc(S(=O)(=O)Nc2ccnn2-c2ccccc2)cc1 | inactive |
| CCCc1nc2c(C)cc(-c3nc4ccccc4n3C)cc2n1Cc1ccc(-c2ccccc2C(=O)O)cc1 | inactive |
| N[C@@H]1CONC1=O | inactive |
| C1COC(NC(C2CC2)C2CC2)=N1 | inactive |
| Nc1nc2ccc(OC(F)(F)F)cc2s1 | inactive |
| O=c1[nH]c(-c2ccc(C(F)(F)F)cc2)nc2c1CSCC2 | inactive |
| CCOc1cc(N2CCC(O)CC2)ccc1Nc1ncc2c(n1)N(C)c1ccccc1C(=O)N2C | 4.69 µM (active) |
| NC(=O)c1ccc(-c2nc(-c3ccc4c(c3)OCO4)c(-c3ccccn3)[nH]2)cc1 | inactive |
| NCCc1ccc(O)c(O)c1 | inactive |
| Cc1n[nH]c(C)c1Cc1sc2c(c1C(=O)N1C[C@H](O)CO1)c(=O)n(C)c(=O)n2CC(C)C | inactive |
| OCCn1cc(-c2cnc3nnn(Cc4ccc5ncccc5c4)c3n2)cn1 | inactive |
| CS(=O)(=O)c1ccc(C(=O)Nc2ccc(Cl)c(-c3ccccn3)c2)c(Cl)c1 | inactive |
| OC(CCN1CCCCC1)(c1ccccc1)C1CC2C=CC1C2 (stereo not given) | inactive |
| COc1ccc(CCN2CCN(CCCc3ccccc3)CC2)cc1OC | 2.09 µM (active) |

| Structure (SMILES) | Potency |
| --- | --- |
| Cc1cnc(Nc2ccc(OCCN3CCCC3)cc2)nc1Nc1cccc(S(=O)(=O)NC(C)(C)C)c1 | 0.935 µM (active) |
| CCCC(CCC)C(=O)O | inactive |
| C#Cc1cccc(Nc2ncnc3cc(OCCOC)c(OCCOC)cc23)c1 | 0.833 µM (active) |
| Cn1c(=O)c(F)c(Nc2ccc(I)cc2F)c2c(=O)n(C[C@@H](O)CO)cnc21 | inactive |
| COc1ccc(C2=N[C@H](c3ccc(Cl)cc3)[C@H](c3ccc(Cl)cc3)N2C(=O)N2CCNC(=O)C2)c(OC(C)C)c1 | 16.6 µM (active) |
| COc1ccc([C@@H]2CC(=O)c3c(O)cc(O[C@@H]4O[C@H](CO[C@@H]5O[C@@H](C)[C@H](O)[C@@H](O)[C@@H]5O)[C@@H](O)[C@H](O)[C@@H]4O)cc3O2)cc1O | inactive |
| Fc1ccc(Cl)cc1-c1nc(Nc2ccncc2)c2nccnc2n1 | inactive |
| CCOC(=O)N1CCC(=C2c3ccc(Cl)cc3CCc3cccnc32)CC1 | 23.5 µM (active) |
| CC(c1cc2ccccc2s1)N(O)C(N)=O (stereo not given) | inactive |
| N#CC[C@H](C1CCCC1)n1cc(-c2ncnc3[nH]ccc23)cn1 | 20.9 µM (active) |
| OC[C@H](Cc1ccccc1)Nc1nc(Oc2ccc3c(c2)CCC3)nc2c1ncn2Cc1ccc(-c2ccccc2)cc1 | inactive |
| CN(C)c1ccc(C2Nc3ccc4ccccc4c3C3=C2C(=O)CC(C)(C)C3)cc1Br (stereo not given) | inactive |
| COc1cc(F)c(F)c(Nc2ccc(I)cc2F)c1NS(=O)(=O)C1(C[C@H](O)CO)CC1 | 20.9 µM (active) |
| CCCCCCCc1ccc(CCc2cccc(O)c2C(=O)O)cc1 | inactive |
| O=C(Nc1cccnc1)N1CCC(Cc2cccc(Oc3ccc(C(F)(F)F)cn3)c2)CC1 | 8.33 µM (active) |
| Clc1cccc(Cl)c1NC1=NCCN1 | inactive |
| CC1(C)SCCN(S(=O)(=O)c2ccc(OCC#CCO)cc2)[C@@H]1C(=O)NO | inactive |
| CC1(C)Cc2c(-c3ccccc3)c(-c3ccc(Cl)cc3)c(CC(=O)O)n2C1 | 16.6 µM (active) |
| O=C1CCc2cc(OCCCCc3nnnn3C3CCCCC3)ccc2N1 | inactive |
| CC(=O)Oc1ccccc1C(=O)O | 9.35 µM (active) |
